# hcDAF-12 act: activators of H. contortus DAF-12 nuclear receptor | activation, % at 6.8 µM | HEK293 hcDAF-12 lit1-tk-luc reporter, luminescence; 0% DMSO, 100% Δ7-dafachronic acid | 370,000 tested, 1.4% active;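 active means activation above the mean of all tested compounds plus 3 SD, cut at about 5.5% in these data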;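 further: 100% = response to 3 µM Δ7-dafachronic acid high control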
# ssDAF-12 act: S. stercoralis DAF-12 activation, primary screen; HEK293 ssDAF-12/GRIP1 lit1-tk-luc reporter, luminescence; % of 3 µM dafachronic acid response; activation, % at 6.8 µM; 370,000 tested, 1% active;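 active means activation above the mean over all tested compounds plus 3 SD, cut at about 0.9% in these data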;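 further: 0% = DMSO-only wells and 100% = 3 µM delta7-dafachronic acid wells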
# hgDAF12 agonist: hgDAF-12 agonism, primary luciferase screen. HEK293 GAL4-hgDAF12 UAS-luciferase reporter, agonist luminescence; normalized to butyrate control. activation, % at 6.8 µM. 370,000 tested, 1.8% active. AID 687014;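 active means activation above a cutoff set at the mean of all screened compounds plus 3 SD, cut at about 10% in these data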;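 further: 0% = DMSO wells and 100% = sodium butyrate wells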
# DAX1 inh-1: inhibitors of DAX1 repression of SF-1 activated StAR promoter | 370,000 tested, 1.1% active | HEK293T StAR-luciferase reporter, SF-1/DAX-1 repression relief | inhibition, % at 6.8 µM;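 active means inhibition above the mean over all tested compounds plus 3 SD, cut at about 3.6% in these data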;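 further: 0% = DAX-1 cells with DMSO and 100% = cells lacking DAX-1 with DMSO; higher inhibition means more luminescence from relief of DAX-1 repression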
# DAX1 inh-2: inhibitors of human orphan nuclear receptor DAX1 (NR0B1); P51843; HEK293 Gal4-DAX1 luciferase reporter, luminescence; inhibition, % at 6.75 µM; 340,000 tested, 0.99% active;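 active means inhibition above the mean over all tested compounds plus 3 SD, cut at about 4.2% in these data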;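 further: 0% = DAX1-transfected cells with DMSO and 100% = empty-vector control cells with DMSO; inhibition shows as a rise in luminescence from relieved DAX1 repression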
# Target sequence (P51843 207-470 limits assumed): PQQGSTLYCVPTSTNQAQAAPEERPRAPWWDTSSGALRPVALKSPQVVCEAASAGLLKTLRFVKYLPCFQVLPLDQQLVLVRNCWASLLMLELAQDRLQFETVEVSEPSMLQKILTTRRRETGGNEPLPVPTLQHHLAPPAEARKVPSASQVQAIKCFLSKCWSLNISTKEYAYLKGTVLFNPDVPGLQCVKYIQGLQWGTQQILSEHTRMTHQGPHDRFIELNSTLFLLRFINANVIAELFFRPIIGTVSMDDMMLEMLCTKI
# * marks the source's active call; other numbers are inactive results; / = no result given. Sampled rows, rich in hits. Any-hit rate of the full collection: about 4.1%.
SMILES,hcDAF-12 act,ssDAF-12 act,hgDAF12 agonist,DAX1 inh-1,DAX1 inh-2
COc1ccc(N2CCCC2)c(NC(=O)COc2ccccc2Cl)c1,4,1.5*,1,0,0
OC1CCN(Cc2ccc(OCc3ccccc3)cc2)CC1,6.3*,0,11*,2,2
CCOP(=O)(OCC)c1ccc2c(c1)C(=O)c1ccccc1-2,-2,-1,4,/,/
O=C(N=Nc1c(O)n(Cc2ccccc2)c2ccccc12)c1ccc(O)cc1,6.0*,0,8,3.6*,1
CCON1C(=O)C(C)(C)N(OCC)C(=O)C1(C)C,-3,-1,0,0,1
O=C(Nc1ccc(CN2CCOCC2)cc1)c1ccc2ccccc2c1,2,0,13*,2,0
CCOc1ccc(-c2noc(-c3cccnc3)n2)cc1OC,-1,-1,7,1,-1
CC(=O)Nc1nc2cc3c(cc2s1)OCO3,4,-1,13*,3,2
Cc1ccc(N=Nc2c(C)[nH]n(C(N)=S)c2=O)cc1,3,1.0*,6,1,2
Cc1cc(C(=O)NNC(=O)c2sccc2C)c(C)o1,1,0,3,4.3*,1
COc1ccccc1NC(=S)NCCc1ccc(S(N)(=O)=O)cc1,5.9*,-1,-2,0,0
CN1CCc2c(sc3c2c(=O)n(-c2ccccc2)c2n[nH]c(=S)n32)C1,-2,-2,-1,0,4.7*
CCCCC(=O)Nc1cc2nn(-c3ccc(OC)cc3)nc2cc1C,1,-1,5,1,-1
N#CCC[C@H]1CC[C@]2(CCCN(S(=O)(=O)c3ccccc3)C2)O1,-1,0,1,0,/
Cc1ccc(OCCCN2CCOCC2)c([N+](=O)[O-])c1,5,-1,13*,2,3
Cc1ccc(S(=O)(=O)N2CC3(COC(C)(C)OC3)C[C@H]2CON2C(C)(C)CCCC2(C)C)cc1,-3,-2,-1,/,/
CCCCn1c(N)c(N(CCOC)C(=O)c2cc(-c3ccccc3)nc3ccccc23)c(=O)[nH]c1=O,1,0,2,2,7.0*
O=C(NC1CC1)c1sc2cc(F)ccc2c1Cl,1,-1,2,2,1
Cc1ccc(NC(=O)c2ccc(NCc3ccc(F)cc3)nc2)cc1,0,0,1,0,2
C/C(=N\OC(=O)c1ccc(F)cc1)c1nccs1,2,1.1*,2,0,1
O=c1c(Br)c(N2CCCC2)cnn1-c1ccccc1,5.6*,0,12*,3,0
Cc1ccc(-c2ccc(/C=N/O)o2)cc1[N+](=O)[O-],0,-2,13*,0,-2
CCc1cc2cc(C(=O)Nc3ccc(F)cc3)sc2s1,-1,-1,2,1,-1
COc1ccc(C(=O)Cn2cnc3ccccc3c2=O)c(OC)c1,3,-1,6,3.6*,1
Cc1ccc(CSc2nnc(-c3ccccc3)n2Cc2ccco2)cc1,-2,-2,-3,-2,/
SMILES,hcDAF-12 act,ssDAF-12 act,hgDAF12 agonist,DAX1 inh-1,DAX1 inh-2
CCC(C)N(C(=O)CSc1nncn1C)C1CCS(=O)(=O)C1 (centres undefined),-1,-1,0,0,0
COC(=O)C1=C(C)N(Cc2ccc(Cl)cc2)C(=S)NC1c1ccc(Cl)cc1 (centres undefined),1,-1,-1,0,/
CN(Cc1ccco1)C(=O)CN1C(=O)C2(OCCCO2)c2ccccc21,-1,-1,1,2,/
Cc1cccc(-c2cccc3c4c([nH]c23)[C@@H]2C[C@H](N(C)C(=O)Nc3ccccc3C)[C@H]([C@H](C)O)C(=O)N2CC4)c1,-3,-1,-1,-3,/
O=C(Cn1c(-c2cncs2)nc2ccccc21)N1CCCCC1,0,-1,-2,0,/
CCCCOc1ccc(-c2nc(-c3cccnc3)no2)cc1,0,-1,6,1,1
Cc1cc(NC(=O)CSc2nnc(C)n2-c2ccccc2C)no1,-1,-1,1,0,4.2*
Cc1n[nH]c(C)c1S(=O)(=O)NCCc1ccccc1,0,-2,1,-1,/
CCc1ccc(/C(C)=N\Nc2ccc([N+](=O)[O-])cc2)cc1,1,0,6,0,4.3*
CC(=O)Nc1cccc(-c2cc(C(C)=O)c3n(c2=O)CCC3)c1,-1,-1,3,0,/
Nc1ccc(Cl)c[n+]1Cc1cccc2cccnc12,5.8*,0,-2,-1,-1
Cc1ccc(NC(=O)CC(NC(=O)c2ccccc2Cl)c2ccccc2)nc1 (centres undefined),-1,-1,-2,0,0
Cc1ccc(-c2cc(-c3nnc4sc(COc5ccccc5)nn34)[nH]n2)cc1,-3,-1,0,0,/
CC(=O)Nc1ccc(-c2csc(Nc3cc(C)ccn3)n2)cc1,-4,-3,2,-3,-1
CC1(C)Oc2ccc(NC(=O)c3ccco3)cc2O1,3,0,11*,2,3
CC1(C)SC(=S)N(/N=C/c2cccnc2)C1N(O)C(=O)Nc1ccccc1 (centres undefined),0,0,-1,0,6.2*
O=C1CCC2(CCC(c3ccccc3)CC2)N1CCO (centres undefined),-2,-1,1,-1,/
CCn1cnc2cc(NCc3ccc(Br)cc3)ccc21,5,-1,3,2,/
CCN(CC)c1cc(-c2ccccc2)ncn1,-1,-1,-1,0,0
COc1ccc(CCNC(=O)C/C(C)=N/NC(=O)c2ccc(N)cc2)cc1OC,4,0.9*,6,1,1
Cc1cc(C)c(C)c(S(=O)(=O)NCC(=O)N2CCCC2)c1C,-3,0.9*,1,0,1
COc1ccc(NC(=O)C(c2cc3c(cc2[N+](=O)[O-])OCO3)N(C)Cc2ccccc2)cc1 (centres undefined),5.8*,1,3,0,0
O=c1oc2ccccc2n1CCCOc1ccccc1,1,-1,11*,2,2
COc1ccccc1OCCSc1nc2ccc([N+](=O)[O-])cc2s1,4,0,0,0,-1
Oc1ccc(Cl)cc1-c1cc(-c2ccccc2)n[nH]1,5.7*,1,11*,1,1
CCN1CCN(C(=O)c2cc3sccc3n2CC(=O)c2ccccc2)CC1,2,1.2*,0,2,0
NC(=O)c1ccccc1NC(=O)CN1CCOCC1,-1,-1,1,0,4.3*
O=C(C1CCCN1S(=O)(=O)c1ccc(Br)s1)N1CCc2ccccc2C1 (centres undefined),-4,-1,0,0,/

# Bioassay records from PubChem.
